Assay outcomes from PubChem.
Compounds with a hit are over-represented: about 4.1% of the library has one in this group of screens.
hcDAF12 agonist – activators of H. contortus DAF-12 nuclear receptor; HEK293 hcDAF-12 lit1-tk-luc reporter, luminescence; 0% DMSO, 100% Δ7-dafachronic acid; activation, % at 6.8 µM; 370,000 tested, 1.4% active; AID 652067;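 active = activation above the mean of all tested compounds plus 3 SD, cut at about 5.5% in these data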;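 also: 100% = response to 3 µM Δ7-dafachronic acid high control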
hgDAF12 agonist – activates the H. glycines DAF-12 receptor ligand-binding domain | HEK293 GAL4-hgDAF12 UAS-luciferase reporter, agonist luminescence; normalized to butyrate control | activation, % at 6.8 µM | 370,000 tested, 1.8% active;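 active = activation above a cutoff set at the mean of all screened compounds plus 3 SD, cut at about 10% in these data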;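 also: 0% = DMSO wells and 100% = sodium butyrate wells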
DAX1 inh-1 – inhibitors of DAX1 repression of SF-1 activated StAR promoter | HEK293T StAR-luciferase reporter, SF-1/DAX-1 repression relief | inhibition, % at 6.8 µM | 370,000 tested, 1.1% active;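 active = inhibition above the mean over all tested compounds plus 3 SD, cut at about 3.6% in these data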;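 also: 0% = DAX-1 cells with DMSO and 100% = cells lacking DAX-1 with DMSO; higher inhibition means more luminescence from relief of DAX-1 repression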
DAX1 inh-2 – inhibitors of human orphan nuclear receptor DAX1 (NR0B1); inhibition, % at 6.75 µM; AID 504766; P51843; 340,000 tested, 0.99% active; HEK293 Gal4-DAX1 luciferase reporter, luminescence;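 active = inhibition above the mean over all tested compounds plus 3 SD, cut at about 4.2% in these data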;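 also: 0% = DAX1-transfected cells with DMSO and 100% = empty-vector control cells with DMSO; inhibition shows as a rise in luminescence from relieved DAX1 repression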
Target sequence (P51843 207-470 limits assumed): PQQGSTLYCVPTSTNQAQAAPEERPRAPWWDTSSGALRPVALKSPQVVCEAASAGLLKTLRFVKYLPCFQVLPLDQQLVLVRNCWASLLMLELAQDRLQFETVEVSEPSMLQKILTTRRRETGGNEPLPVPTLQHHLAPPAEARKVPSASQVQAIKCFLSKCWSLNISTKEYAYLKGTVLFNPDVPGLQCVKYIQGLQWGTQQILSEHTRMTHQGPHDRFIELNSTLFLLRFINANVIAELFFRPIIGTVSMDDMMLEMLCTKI
ssDAF-12 act – activators of S. stercoralis DAF-12 nuclear receptor. HEK293 ssDAF-12/GRIP1 lit1-tk-luc reporter, luminescence; % of 3 µM dafachronic acid response. activation, % at 6.8 µM. 370,000 tested, 1% active. AID 652126;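 active = activation above the mean over all tested compounds plus 3 SD, cut at about 0.9% in these data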;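 also: 0% = DMSO-only wells and 100% = 3 µM delta7-dafachronic acid wells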
DAX1 conf – confirmation of human DAX1 (NR0B1) inhibitors | inhibition, % at 6.8 µM | shares compounds with DAX1 inh-1 | 2,400 tested, 87% active | AID 652134 | HEK293T StAR-promoter luciferase reporter, SF-1/DAX-1 repression;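 active = inhibition above the average of every tested compound plus 3 SD, cut at about 3.8% in these data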;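 also: 0% = DAX-1 cells with DMSO and 100% = no DAX-1 control cells with DMSO; active compounds raise luminescence by relieving repression of the StAR reporter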
Target sequence (P51843 whole entry, looked up): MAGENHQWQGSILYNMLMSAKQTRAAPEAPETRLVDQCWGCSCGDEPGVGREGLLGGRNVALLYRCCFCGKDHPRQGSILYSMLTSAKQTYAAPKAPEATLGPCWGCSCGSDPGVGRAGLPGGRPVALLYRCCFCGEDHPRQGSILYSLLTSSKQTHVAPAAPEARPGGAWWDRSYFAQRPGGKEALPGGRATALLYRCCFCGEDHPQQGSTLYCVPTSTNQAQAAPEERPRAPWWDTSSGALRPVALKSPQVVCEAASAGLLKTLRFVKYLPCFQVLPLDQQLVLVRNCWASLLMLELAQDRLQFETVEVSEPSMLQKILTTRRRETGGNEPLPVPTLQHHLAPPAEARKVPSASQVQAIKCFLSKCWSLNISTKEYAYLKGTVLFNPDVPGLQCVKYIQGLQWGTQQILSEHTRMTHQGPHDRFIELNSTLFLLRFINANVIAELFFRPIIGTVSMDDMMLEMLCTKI
SF1 mutant ctr – counter-screen for DAX1 inhibitors: nonselective inhibitors with SF-1 AF2 mutant. shares compounds with DAX1 inh-1. inhibition, % at 6.8 µM. 2,400 tested, 78% active. HEK293 StAR-luciferase, luminescence;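 active = inhibition above the mean of all tested compounds plus 3 SD, cut at about 3% in these data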;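 also: 0% = DAX-1 transfected cells with DMSO and 100% = cells without DAX-1 with DMSO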
LXR ag – LXR-beta agonism as hcDAF-12 counter-screen. HEK293 Gal4-LXR tk-luc reporter, luminescence, 24 h; normalized: DMSO 0%, positive control 100%. 3,400 tested, under 10 active. shares compounds with hcDAF12 agonist. activation, % at 6.8 µM;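 active = mean percent activation of the reporter above a cutoff set as the average over tested compounds plus their standard deviation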
hcDAF12 ag – hcDAF-12 agonism, confirmation assay; shares compounds with hcDAF12 agonist; AID 743032; activation, % at 6.8 µM; HEK293 hcDAF-12 lit1-tk-luc reporter, luminescence; % of Δ7-dafachronic acid response; 3,400 tested, 61% active;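 active = mean activation across triplicate tests above the threshold derived from the earlier primary screen, cut at about 5.5% in these data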;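 also: 0% = DMSO only wells and 100% = 3 µM Δ7-dafachronic acid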
hgDAF12 conf – hgDAF-12 agonism, confirmation assay; 3,300 tested, 80% active; shares compounds with hgDAF12 agonist; AID 743050; activation, % at 6.8 µM; HEK293 GAL4-hgDAF12 luciferase reporter, agonist mode; percent of butyrate response;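 active = mean activation over triplicate wells above the hit cutoff derived from the earlier primary screen, cut at about 11% in these data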;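 also: 0% = DMSO low control and 100% = 2 mM sodium butyrate high control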
LXRb DAF12 ctr – counter-screen for DAF-12 agonists: agonists of human LXR-beta; 3,300 tested, under 10 active; AID 743051; activation, % at 6.8 µM; HEK293 Gal4-LXR luciferase reporter, 24 h; shares compounds with hgDAF12 agonist;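 active = mean activation of the triplicate above a set limit carried over from the primary screen, none filed active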
* hit, by the source's call; . = not tested or not shown.

SMILES	hcDAF12 agonist	hgDAF12 agonist	DAX1 inh-1	DAX1 inh-2	ssDAF-12 act	DAX1 conf	SF1 mutant ctr	hgDAF12 conf	LXRb DAF12 ctr	others
CC(=O)c1ccc(NC(=O)c2ccc(C)c(Br)c2)cc1	5.7*	16.2*	4.9*	3.3	-0.3	11.9*	9.4*	18.2*	0.7
CCOC(=O)c1ccc(CNC(=O)c2cc(COc3ccccc3SC)on2)o1	3.8	14.6*	5.4*	2.0	-0.2	8.8*	4.5*	17.8*	0.8
CCOc1cc(/C=N/NC(=O)c2ccccn2)ccc1OC(=O)c1cccs1	2.2	6.0	2.8	1.2	-0.9	.	.	.	.
COc1ccc(/C=C/c2nc(-c3ccccc3O)n[nH]2)cc1	6.5*	20.0*	4.6*	2.0	0.1	14.3*	8.4*	18.0*	0.5
CC(=O)N1Cc2cc(C(=O)NCC(F)(F)F)nc(-c3cccc(-c4cccnc4)c3)c2[C@@H]1CCO	-0.5	1.3	-0.3	.	-0.6	.	.	.	.
Oc1ccccc1-c1ccn[nH]1	0.8	0.8	0.2	-0.2	-1.6	.	.	.	.
Cc1nc2sc(-c3ccccc3)cc2c(=O)[nH]1	7.4*	21.1*	6.1*	-2.0	0.7	12.3*	6.7*	12.4*	0.8	LXR ag=1.0;hcDAF12 ag=5.8*
COc1ccc2c(c1OC)C(=O)OC2Nc1nc(-c2ccc(-c3ccccc3)cc2)cs1 (stereo unspecified)	9.1*	21.3*	5.1*	2.6	0.9*	10.4*	6.5*	13.6*	0.8	LXR ag=0.9;hcDAF12 ag=3.0
Cn1c(CCc2ccc(N)cc2)nc2ccccc21	2.0	15.2*	6.1*	3.0	-0.9	9.5*	5.0*	14.5*	0.5
O=C(NC1=NCCS1)c1cc(Cl)ccc1Cl	-0.3	-1.1	0.0	-1.0	-0.7	.	.	.	.
O=C(Nc1ccc(N2CCCC2)c(Cl)c1)c1ccccc1F	2.9	22.1*	5.1*	3.5	0.5	14.4*	4.8*	16.0*	0.9
Cc1ccc(NC(=O)CNC(=O)c2sc3ccccc3c2Cl)nc1	7.0*	6.0	4.6*	2.5	0.2	4.8*	3.4*	.	.	LXR ag=0.0;hcDAF12 ag=3.2
COc1ccc(Br)c(C(=O)Nc2nc3ccccc3[nH]2)c1	1.3	3.1	1.0	0.5	-0.6	.	.	.	.
N/C(=N\OC(=O)Cc1ccccc1[N+](=O)[O-])c1ccncc1	-3.3	4.3	-1.1	0.9	-0.5	.	.	.	.
O=C(C(=O)N(Cc1ccccc1)Cc1ccccc1)c1c(-c2ccccc2)[nH]c2ccccc12	-1.2	-5.2	-4.5	-2.8	-0.5	.	.	.	.
CCC(C)N(C(=O)CSc1nncn1C)C1CCS(=O)(=O)C1 (stereo unspecified)	-0.8	0.5	0.3	0.1	-1.0	.	.	.	.
Cc1ccn2c(CN3CCOCC3)c(-c3ccccc3)nc2c1	1.3	8.2	2.8	0.8	-0.7	.	.	.	.
CCN(CC)C(=S)SCC(=O)c1c(C)[nH]c2ccccc12	0.9	1.4	0.5	-0.5	-1.1	.	.	.	.
c1ccc(CSc2ncnc3c2ncn3C2CCCCO2)cc1 (stereo unspecified)	2.2	14.2*	5.1*	3.6	0.1	6.3*	3.5*	12.0*	0.5
Nc1nc(-c2ccccc2)nc2sc3c(c12)CCCC3	20.7*	18.0*	8.3*	1.6	3.0*	16.6*	6.5*	.	.	LXR ag=2.1;hcDAF12 ag=17.3*
CN(C)c1ccc(CNc2nc3ccccc3n2C)cc1	5.2	14.7*	4.8*	2.3	-1.0	8.6*	6.9*	17.4*	0.8
COc1ccccc1C(=O)NCC(=O)Nc1ccc2c(c1)OCO2	-1.5	-1.2	0.1	-0.5	-0.8	.	.	.	.
Cc1ccc(CNC(=O)O[C@H]2CC[C@@]34CCCN3C(=O)CCC[C@H]4C2)o1	-0.6	-2.6	.	.	-1.8	.	.	.	.
COc1ccc2cc(-c3cc(C(=O)O)c4ccccc4n3)ccc2c1	8.8*	13.1*	5.2*	-3.8	3.0*	11.4*	3.2*	.	.	LXR ag=1.6;hcDAF12 ag=5.1
O=[N+]([O-])c1ccc(NN=Cc2cccc(O)c2)nc1	10.1*	18.4*	1.2	5.6*	0.7	.	.	20.7*	0.8	LXR ag=1.1;hcDAF12 ag=4.0
SMILES	hcDAF12 agonist	hgDAF12 agonist	DAX1 inh-1	DAX1 inh-2	ssDAF-12 act	DAX1 conf	SF1 mutant ctr	hgDAF12 conf	LXRb DAF12 ctr	others
Cc1cc(S(=O)(=O)N2CCCC2)ccc1OCC(=O)N1CCCCC1	-2.9	-0.5	-0.8	1.1	-1.5	.	.	.	.
COc1ccc(NC(=O)c2ccccc2NC(=O)c2ccccc2)cc1	1.2	3.7	-1.0	-1.8	-1.2	.	.	.	.
COc1cc(F)ccc1Oc1cccc2c1S(=O)(=O)N(C1CC1)C[C@@H](COCc1ccccc1)O2	-2.0	-1.1	-1.4	.	-1.2	.	.	.	.
Cc1ccc(NC(=S)N2CCC(O)CC2)c(C)c1	-1.6	1.4	-0.8	0.5	-0.8	.	.	.	.
CC(=O)c1cccc(Nc2ccc(Br)cc2)c1	4.4	14.4*	9.7*	.	-0.6	11.7*	6.3*	8.8	0.5
CC(=O)N1CCN(c2ccc(N3CCN(C(C)=O)[C@H](C)C3)c(C)c2)[C@@H](C)C1	-0.6	1.6	-2.2	.	-1.4	.	.	.	.
Cc1ccc2nc(-c3ccccc3)c(Cc3ccccn3)n2c1	7.4*	13.4*	5.1*	.	1.4*	7.4*	6.2*	16.4*	0.4	LXR ag=0.6;hcDAF12 ag=8.3*
CC(=O)c1ccc(N=Nc2ccc(C)cc2)cc1	6.4*	15.1*	6.6*	-0.2	-0.2	9.5*	2.7	7.6	1.0
CCCc1cc(=O)oc2cc(C)cc(OCC(=O)NC3CC3)c12	-0.7	1.0	-1.1	-0.6	-1.5	.	.	.	.
Cc1ncc(C(=O)Nc2ccccc2)[nH]1	4.4	20.8*	4.7*	2.8	0.7	11.1*	6.9*	12.8*	0.4
